PubChem BioAssay (Tox21)
Results filed as inconclusive are left out. The source made the active and inactive calls. Unless noted, calls come from the whole dose curve; as a rule, active = well fitted curve in the direction sought with a large enough effect in the repeat runs; inconclusive = weak or mixed curves; inactive = no such curve, though single readings can be large; an effect the other way counts as inactive or inconclusive.

Experiments:
[1] = molecular target: Aryl hydrocarbon receptor (Homo sapiens) (UniProt P35869); experiment: qHTS assay to identify small molecule that activate the aryl hydrocarbon receptor (AhR) signaling pathway (AID 743085); note: nearly all actives have a fitted effect of over 15% in size; note: potency is the fitted concentration of half-maximal effect;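 for activation: HG2L7.5c1 human HepG2 liver cells with stably integrated DRE-driven firefly reporter; series mostly up to about 70 µM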
Method in brief: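 Compounds were tested in HepG2 hepatocellular carcinoma cells harbouring a stably integrated luciferase gene under control of 20 DREs. Increased reporter signal after 24 h treatment at 37C was taken as AhR activation.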

[2] = qHTS assay to identify small molecule that activate the aryl hydrocarbon receptor (AhR) signaling pathway - cell viability counter screen (AID 743086);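 note: HepG2 liver cells carrying the AhR DRE luciferase reporter; series mostly up to about 70 µM; nearly all actives have a fitted effect of over 45% in size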
Method in brief: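 HepG2-AhR-luc (HG2L7.5c1) cells, 4000/well, were preincubated 5 h at 37C, exposed to compound in qHTS format for 24 hr at 37C, then given CellTiter-Fluor for 30 min; viability was read as fluorescence in the reporter wells.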

[3] = molecular target: Peroxisome proliferator-activated receptor gamma (Homo sapiens) (UniProt P37231); experiment: qHTS assay to identify small molecule agonists of the peroxisome proliferator-activated receptor gamma (PPARg) signaling pathway (AID 743094; active = well fitted activation curve with a large enough effect in the signal ratio in the repeat runs, not every such curve was filed as active; the % refers to the signal ratio)
Method in brief: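 Cell-based bla reporter, HEK293H background, PPARg-driven UAS. Pre-incubation 5 h, 37C, 5% CO2. Compound 17 h, 37C. Substrate 1 h RT; fluorescence.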

[4] = qHTS assay to identify small molecule antagonists of the peroxisome proliferator-activated receptor gamma (PPARg) signaling pathway - cell viability counter screen (AID 743194); note: nearly all actives have a fitted effect of over 55% in size
Method in brief: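 PPARg-UAS-bla HEK293H cells were plated, rested 5 h at 37 C, then treated with compounds plus rosiglitazone (50 nM final) for 17 h at 37 C; viability was then read by CellTiter-Glo luminescence after 30 min at room temperature.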

[5] = qHTS assay for small molecule agonists of the antioxidant response element (ARE) signaling pathway - cell viability counter screen (AID 743203; calls by dose curve; note: nearly all actives have a fitted effect of over 55% in size)
Method in brief: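 Measured in the same wells as the beta-lactamase ARE reporter, this read-out is CellTiter-Glo luminescence from HepG2 ARE-bla cells given compounds for 16 hrs.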

[6] = qHTS assay for small molecule activators of the heat shock response signaling pathway - cell viability counter screen (AID 743209); note: nearly all actives have a fitted effect of over 50% in size
Method in brief: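 Same-well multiplex: after 2.5 h room-temperature incubation with LiveBLAzer B/G substrate and fluorescence reading, CellTiter-Glo reagent was added to HSE-bla HeLa cells that had received compound for 5 h at 37 C; luminescence read after 30 min.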

[7] = qHTS assay to identify small molecule agonists of the peroxisome proliferator-activated receptor delta (PPARd) signaling pathway - cell viability counter screen (AID 743211); note: nearly all actives have a fitted effect of over 55% in size
Method in brief: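 Counter screen for cytotoxicity run in parallel with the PPARd reporter screen. Beta-lactamase reporter HEK293H cells exposed to compounds 17 h; ATP-based CellTiter-Glo luminescence quantified viability.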

[8] = molecular target: Bile acid receptor (Homo sapiens) (UniProt Q96RI1); experiment: qHTS assay to identify small molecule antagonists of the farnesoid-X-receptor (FXR) signaling pathway (AID 743217; active = well fitted inhibition curve with a large enough effect in the signal ratio in the repeat runs, not every such curve was filed as active; the % refers to the signal ratio)
Method in brief: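 FRET fluorescence after 2 h room-temperature LiveBLAzer loading gives the readout. Prior step: FXR-bla HEK 293T cells, seeded and incubated 5 h, received test compounds plus 50 uM final CDCA for 16 h at 37 °C.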

[9] = qHTS assay to identify small molecule agonists of the farnesoid-X-receptor (FXR) signaling pathway - cell viability counter screen (AID 743218); note: nearly all actives have a fitted effect of over 45% in size
Method in brief: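 Readout: CellTiter-Glo luminescence, 30 min RT, multiplexed after the FXR-bla FRET reading. HEK 293T FXR-UAS-bla cells received compound 5 h post-plating and were incubated 16 h at 37 C.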

[10] = molecular target: Bile acid receptor (Homo sapiens) (UniProt Q96RI1); experiment: qHTS assay to identify small molecule agonists of the farnesoid-X-receptor (FXR) signaling pathway (AID 743220; active = well fitted activation curve with a large enough effect in the signal ratio in the repeat runs, not every such curve was filed as active; the % refers to the signal ratio)
Method in brief: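 FXR-UAS-bla HEK 293T cells carrying a UAS-driven beta-lactamase reporter were plated for 5 h at 37C/5% CO2, then exposed to DMSO-dissolved Tox21 10K compounds for 16 h at 37C. A LiveBLAzer B/G FRET substrate was loaded for 2 h at room temperature before fluorescence reading.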

[11] = qHTS assay to identify small molecule antagonists of the farnesoid-X-receptor (FXR) signaling pathway - cell viability counter screen (AID 743221; active = well fitted cell-killing curve with a large enough effect in the repeat runs, not every such curve was filed as active; note: nearly all actives have a fitted effect of over 50% in size)
Method in brief: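 Multiplexed counter screen: viability of FXR-bla HEK 293T cells under agonist stimulation by chenodeoxycholic acid (50 uM, final) and test compound for 16 h at 37 C, measured by CellTiter-Glo luminescence in the reporter wells.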

[12] = molecular target: Vitamin D3 receptor (Homo sapiens) (UniProt P11473); experiment: qHTS assay to identify small molecule agonists of the vitamin D receptor (VDR) signaling pathway (AID 743222; calls by dose curve)
Method in brief: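 Following 4 h attachment at 37C, VDR-bla cells (2,000 per well) received DMSO-dissolved compounds or controls. After 16 h incubation, LiveBLAzer B/G FRET substrate was added and fluorescence read 2 h later at room temperature.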

[13] = molecular target: Vitamin D3 receptor (Homo sapiens) (UniProt P11473); experiment: qHTS assay to identify small molecule antagonists of the vitamin D receptor (VDR) signaling pathway (AID 743223; active = well fitted inhibition curve with a large enough effect in the signal ratio in the repeat runs, not every such curve was filed as active; the % refers to the signal ratio)
Method in brief: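 Cells carrying a VDR-driven beta-lactamase reporter (VDR-bla) were co-treated with compound and 3 nM final 1alpha,25-dihydroxyvitamin D3 for 16 h at 37C; reporter activity was measured as FRET substrate fluorescence after 2 h at room temperature.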

[14] = qHTS assay to identify small molecule agonists of the vitamin D receptor (VDR) signaling pathway - cell viability counter screen (AID 743224); note: series mostly up to about 63 µM; nearly all actives have a fitted effect of over 50% in size
Method in brief: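 In parallel with the bla FRET readout, cytotoxicity toward VDR-bla cells after 16 h compound exposure was assessed by CellTiter-Glo, with luminescence recorded after a 30 min room-temperature incubation.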

[15] = qHTS assay for small molecule agonists of the antioxidant response element (ARE) signaling pathway (AID 743202; active = well fitted activation curve with a large enough effect in the signal ratio in the repeat runs, not every such curve was filed as active; the % refers to the signal ratio; note: potency is the fitted concentration of half-maximal effect)
Method in brief: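 Following a 16 h, 37 C exposure of reporter HepG2 cells (ARE-driven beta-lactamase, 2,000 cells/well) to compounds, FRET substrate was applied for 2 h at room temperature and fluorescence intensity recorded.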

[16] = qHTS assay for small molecule activators of the heat shock response signaling pathway (AID 743210; active = well fitted activation curve with a large enough effect in the signal ratio in the repeat runs, with a control signal flat, not every such curve was filed as active; the % refers to the signal ratio; note: series mostly up to about 63 µM)
Method in brief: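 Heat shock element–beta-lactamase HeLa reporter cells; qHTS with compounds for 5 h at 37 C; detection by FRET substrate fluorescence after 2.5 h at RT.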

[17] = molecular target: Peroxisome proliferator-activated receptor delta (Homo sapiens) (UniProt Q03181); experiment: qHTS assay to identify small molecule agonists of the peroxisome proliferator-activated receptor delta (PPARd) signaling pathway (AID 743212; calls by dose curve)
Method in brief: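 Beta-lactamase reporter read by fluorescence (LiveBLAzer B/G FRET, 2 h, room temperature). Test agents, in DMSO, incubated at 37 C with PPARd-bla HEK293H cells.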

[18] = qHTS assay to identify small molecule antagonists of the peroxisome proliferator-activated receptor delta (PPARd) signaling pathway - cell viability counter screen (AID 743213); note: nearly all actives have a fitted effect of over 50% in size
Method in brief: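 Same-well viability: cells pre-incubated 5 h, dosed with compound plus 300 nM L165041, kept 17 h at 37 C, FRET substrate 2 h RT, then CellTiter-Glo 30 min RT and luminescence.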

[19] = molecular target: Peroxisome proliferator-activated receptor delta (Homo sapiens) (UniProt Q03181); experiment: qHTS assay to identify small molecule antagonists of the peroxisome proliferator-activated receptor delta (PPARd) signaling pathway (AID 743215; active = well fitted inhibition curve with a large enough effect in the signal ratio in the repeat runs, not every such curve was filed as active; the % refers to the signal ratio;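 note: cells stimulated with agonist L165041 at 300 nM final during compound exposure; series mostly up to about 62 µM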)
Method in brief: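 Fluorescence from cleaved LiveBLAzer B/G FRET substrate (2 h, room temperature) reports PPARd-driven beta-lactamase in HEK293H UAS-bla cells. Cells had been treated 17 h at 37 C with compound plus 300 nM final L165041.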

[20] = molecular target: Peroxisome proliferator-activated receptor gamma (Homo sapiens) (UniProt P37231); experiment: qHTS assay to identify small molecule antagonists of the peroxisome proliferator-activated receptor gamma (PPARg) signaling pathway (AID 743191; calls by dose curve; note: series mostly up to about 63 µM; nearly all actives have a fitted effect of over 30% in size)
Method in brief: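 GeneBLAzer PPARg UAS-bla HEK293H cells carrying a UAS-driven beta-lactamase reporter were plated at 3000 cells/well, preincubated 5 h at 37C, then given compound for 17 h at 37C; LiveBLAzer B/G FRET substrate was read after 1 h at room temperature.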

Measured: Potency

Aryl hydrocarbon receptor (Homo sapiens), sequence (P35869 whole entry, looked up): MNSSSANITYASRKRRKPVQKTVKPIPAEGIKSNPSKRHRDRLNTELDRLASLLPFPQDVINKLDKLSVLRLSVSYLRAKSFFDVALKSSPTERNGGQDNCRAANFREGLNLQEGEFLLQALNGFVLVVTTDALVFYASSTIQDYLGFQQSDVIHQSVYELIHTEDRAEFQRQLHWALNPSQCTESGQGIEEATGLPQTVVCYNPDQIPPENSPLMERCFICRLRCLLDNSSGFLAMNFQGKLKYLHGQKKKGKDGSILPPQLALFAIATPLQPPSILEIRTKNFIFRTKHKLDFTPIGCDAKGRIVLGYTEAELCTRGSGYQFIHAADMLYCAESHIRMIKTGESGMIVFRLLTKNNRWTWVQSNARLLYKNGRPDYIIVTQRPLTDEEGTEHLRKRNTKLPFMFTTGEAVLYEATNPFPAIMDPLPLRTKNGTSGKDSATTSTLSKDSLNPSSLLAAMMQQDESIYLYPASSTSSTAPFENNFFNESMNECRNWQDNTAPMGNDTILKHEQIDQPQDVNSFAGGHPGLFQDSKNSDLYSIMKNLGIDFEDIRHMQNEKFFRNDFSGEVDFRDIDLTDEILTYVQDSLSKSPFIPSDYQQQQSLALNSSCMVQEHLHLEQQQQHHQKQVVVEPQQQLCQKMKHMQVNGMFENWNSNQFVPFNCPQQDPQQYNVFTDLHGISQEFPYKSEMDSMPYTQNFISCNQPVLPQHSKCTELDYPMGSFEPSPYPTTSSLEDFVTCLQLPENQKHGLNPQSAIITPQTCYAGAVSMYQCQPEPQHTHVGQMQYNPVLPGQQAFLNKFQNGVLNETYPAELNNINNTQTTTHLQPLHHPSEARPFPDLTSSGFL
Vitamin D3 receptor (Homo sapiens), sequence (P11473 whole entry, looked up): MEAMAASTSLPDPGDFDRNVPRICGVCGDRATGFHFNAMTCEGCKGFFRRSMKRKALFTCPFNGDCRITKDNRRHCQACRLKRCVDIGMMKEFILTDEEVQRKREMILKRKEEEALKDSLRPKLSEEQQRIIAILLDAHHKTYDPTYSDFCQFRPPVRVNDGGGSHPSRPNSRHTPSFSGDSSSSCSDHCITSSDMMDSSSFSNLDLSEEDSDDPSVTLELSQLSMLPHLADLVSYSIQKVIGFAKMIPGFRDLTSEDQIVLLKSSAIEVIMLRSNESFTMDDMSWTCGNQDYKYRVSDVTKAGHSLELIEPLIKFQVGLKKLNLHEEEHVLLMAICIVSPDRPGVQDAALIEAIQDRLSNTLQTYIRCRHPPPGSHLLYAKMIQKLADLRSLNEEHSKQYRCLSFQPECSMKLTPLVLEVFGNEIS
Peroxisome proliferator-activated receptor gamma (Homo sapiens), sequence (P37231 whole entry, looked up): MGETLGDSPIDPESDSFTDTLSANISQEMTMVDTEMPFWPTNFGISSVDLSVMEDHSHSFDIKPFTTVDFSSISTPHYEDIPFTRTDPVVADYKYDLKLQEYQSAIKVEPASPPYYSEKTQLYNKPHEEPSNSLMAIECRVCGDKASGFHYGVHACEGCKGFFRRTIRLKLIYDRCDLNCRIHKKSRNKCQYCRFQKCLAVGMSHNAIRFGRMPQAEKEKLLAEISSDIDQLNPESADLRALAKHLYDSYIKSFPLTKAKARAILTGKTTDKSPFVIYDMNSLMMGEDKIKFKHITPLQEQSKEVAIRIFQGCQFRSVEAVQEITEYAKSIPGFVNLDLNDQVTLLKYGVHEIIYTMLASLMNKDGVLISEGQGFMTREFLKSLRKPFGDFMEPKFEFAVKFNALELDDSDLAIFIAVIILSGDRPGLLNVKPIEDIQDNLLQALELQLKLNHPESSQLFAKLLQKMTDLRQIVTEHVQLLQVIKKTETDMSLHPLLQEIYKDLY
Bile acid receptor (Homo sapiens), sequence (Q96RI1 whole entry, looked up): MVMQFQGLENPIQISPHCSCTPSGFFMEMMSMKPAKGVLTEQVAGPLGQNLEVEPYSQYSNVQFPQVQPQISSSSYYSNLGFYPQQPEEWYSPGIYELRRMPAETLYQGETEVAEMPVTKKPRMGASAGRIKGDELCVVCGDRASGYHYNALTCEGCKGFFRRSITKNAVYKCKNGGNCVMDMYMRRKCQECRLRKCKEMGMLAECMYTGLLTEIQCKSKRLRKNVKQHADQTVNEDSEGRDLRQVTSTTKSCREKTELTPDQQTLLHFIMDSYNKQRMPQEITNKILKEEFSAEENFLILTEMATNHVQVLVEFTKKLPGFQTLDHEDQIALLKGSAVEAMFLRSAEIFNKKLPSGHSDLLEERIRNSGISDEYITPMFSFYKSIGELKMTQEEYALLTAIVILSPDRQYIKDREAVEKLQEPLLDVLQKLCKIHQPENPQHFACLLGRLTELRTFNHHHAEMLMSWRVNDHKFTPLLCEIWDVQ
Peroxisome proliferator-activated receptor delta (Homo sapiens), sequence (Q03181 whole entry, looked up): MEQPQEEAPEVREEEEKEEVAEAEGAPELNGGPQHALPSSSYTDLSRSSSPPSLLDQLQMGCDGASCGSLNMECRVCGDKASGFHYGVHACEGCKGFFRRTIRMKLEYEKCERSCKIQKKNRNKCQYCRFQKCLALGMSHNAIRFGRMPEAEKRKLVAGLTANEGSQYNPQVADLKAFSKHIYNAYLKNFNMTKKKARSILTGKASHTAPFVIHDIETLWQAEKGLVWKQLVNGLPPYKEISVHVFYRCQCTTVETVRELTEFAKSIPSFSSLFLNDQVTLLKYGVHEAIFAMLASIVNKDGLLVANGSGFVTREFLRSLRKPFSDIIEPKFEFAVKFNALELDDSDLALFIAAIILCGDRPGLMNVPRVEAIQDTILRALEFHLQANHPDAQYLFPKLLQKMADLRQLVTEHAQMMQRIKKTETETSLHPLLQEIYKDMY

Nc1nc(-c2ccccc2)cs1
active: [1] 24.3 µM
not listed: [15] | [16] | [17] | [18] | [19] | [20]
inactive: all other assays above

CCCCCCCC/C=C\CCCCCCCCN
inactive: [1] | [2] | [3] | [15] | [6] | [16] | [7] | [17] | [9] | [11] | [12]

CCC(=O)OC(=O)CC
not listed: [9] | [12] | [13] | [15] | [20]
inactive: all other assays above

COC(C)=O
not listed: [4] | [12] | [13] | [16] | [20]
inactive: all other assays above

Nc1ccc(C(=O)O)c(O)c1
not listed: [16] | [20]
inactive: all other assays above

CC[C@H](C)COC(=O)/C=C/c1ccc(N=Cc2ccc(OC)cc2)cc1
not listed: [10] | [13] | [14] | [15] | [17] | [18] | [19] | [20]
inactive: all other assays above

CC(=O)Oc1cc2c(s1)CCN(C(C(=O)C1CC1)c1ccccc1F)C2 (stereo not given)
not listed: [4] | [8] | [10] | [13] | [18] | [20]
inactive: all other assays above

CC[N+](CC)(CC)CCOC(=O)C(C1CCCC1)C1CCCC1
inactive: [1] | [2] | [3] | [20] | [6] | [16] | [7] | [17] | [9] | [11] | [13]

O=C(O)CCN(C1(C(=O)NO)CCCC1)S(=O)(=O)c1ccc(Oc2ccc(F)cc2)cc1
inactive: [1] | [2] | [3] | [20] | [5] | [6] | [7] | [18] | [9] | [11]

CCOc1ccc2ccccc2c1C(=O)N[C@@H]1C(=O)N2[C@@H]1SC(C)(C)[C@@H]2C(=O)O
active: [15] 4.73 µM
not listed: [5] | [8] | [12] | [16] | [20]
inactive: all other assays above
